Screening data from PubChem.
Compounds with a hit are over-represented: about 11% of the library has one in this group of screens.
Pf growth 96h = inhibits malaria parasite growth, 96 h; Potency, µM (doses to about 28.7 µM), inactives show at the highest dose activity change, negative = inhibition, hits mostly inhibitors; P. falciparum luciferase reporter growth, 96 h; 320,000 tested, 6.9% active
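Parasite growth measured via integrated firefly luciferase reporter in P. falciparum. Infected erythrocytes at 2% hematocrit, 0.05% parasitemia final were treated 96 hours at 37 C under 5% CO2, and luminescence was read.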
HCV inh = blocks hepatitis C virus. AID 651820. Huh7.5.1 HCVcc-Cre infection, luciferase reporter, 44 h. 340,000 tested, 3.4% active. Potency, µM (doses to about 41.8 µM), inactives show at the top dose activity change, negative = inhibition, hits mostly inhibitors
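Seed cells (1,000/well) for 4 h; treat with compound and infect with HCVcc-Cre, moi about 0.5. Incubate 44 h, then detect luciferase activity.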
AmpC inh no detg = inhibitors of E. coli AmpC beta-lactamase without detergent; P00811; AmpC nitrocefin hydrolysis, absorbance 480 nm, 0.0001% Triton; Potency, µM (highest dose often 57.1 µM), without a hit: top-dose activity change, negative = inhibition, usual class: inhibitors; 330,000 tested, 0.52% active; AID 485341;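 further: plate controls were no compound for no effect and no enzyme for full effect; nearly all actives have a fitted effect of over 20% in size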
Target sequence (P00811 whole entry, looked up): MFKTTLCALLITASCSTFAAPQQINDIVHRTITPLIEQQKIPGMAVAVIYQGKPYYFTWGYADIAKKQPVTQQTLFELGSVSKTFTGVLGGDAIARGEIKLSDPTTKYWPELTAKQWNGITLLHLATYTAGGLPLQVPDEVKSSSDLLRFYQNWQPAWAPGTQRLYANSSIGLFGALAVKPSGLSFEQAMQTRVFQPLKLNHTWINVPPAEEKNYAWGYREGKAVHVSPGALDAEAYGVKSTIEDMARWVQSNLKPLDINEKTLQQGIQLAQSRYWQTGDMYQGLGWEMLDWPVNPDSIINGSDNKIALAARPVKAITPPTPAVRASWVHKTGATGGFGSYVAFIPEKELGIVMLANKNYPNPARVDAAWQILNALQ
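AmpC (5.3 nM in the dispensed reagent) in 20 mM phosphate pH 7.0 with 0.01% (detergent screen) or 0.0001% Triton X-100 was preincubated with compounds for 15 min at room temperature. Nitrocefin was then added from an 800 uM solution, and hydrolysis was followed at 480 nm.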
AmpC inh detg = AmpC beta-lactamase inhibition with detergent present | Potency, µM (series often up to 114 µM), for the others: at the top dose activity change, negative = inhibition, hits mostly inhibitors | AmpC hydrolysis of nitrocefin, absorbance 480 nm, 0.01% Triton | 370,000 tested, 0.041% active | AID 485294;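 further: 0% = no-compound wells and -100% = no-enzyme wells; nearly all actives have a fitted effect of over 25% in size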
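20 mM phosphate pH 7.0 + 0.01% (detergent screen) or 0.0001% Triton X-100; 5.3 nM AmpC reagent; cpd preinc 15 min RT; nitrocefin (800 uM stock) to start; A480 q20 s × 4 min; Activity was normalised to no-enzyme and no-compound control wells.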
AMA1 RON2 block = disrupts binding of P. falciparum AMA1 to RON2. Potency, µM (top dose mostly 58.2 µM), inactives show top-dose activity change, negative = inhibition, hits mostly inhibitors. 360,000 tested, 0.2% active. AID 720542. AlphaScreen AMA1-biotinylated RON2 peptide binding;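 further: 0% = vehicle wells and -100% = peptide control; nearly all actives have a fitted effect of over 45% in size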
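AMA1 (3D7) with his tag at 25 nM final met compounds first, then biotinylated RON2 peptide at 25 nM; detection used donor plus acceptor beads, 10 µg/mL apiece, read by AlphaScreen after 30 min at room temperature.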
Pf growth 48h = P. falciparum growth inhibition at 48 hours (one generation). AID 504832. P. falciparum luciferase growth in erythrocytes, 48 h. Potency, µM (highest dose often 28.7 µM), inactives show top-dose activity change, negative = inhibition, actives largely listed as inhibitors. 310,000 tested, 5.9% active
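Compounds are pin-transferred into medium, infected erythrocytes (2% hematocrit, 0.1% parasitemia final) are added, and plates sit one parasite generation at 37 C in 5% CO2. Detection reagent is then added and luminescence measured.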
* = called active by the depositor; i = inactive; u = inconclusive; x = no result given. The call rests on the fitted dose curve; in most records, active means well fitted curve in the direction sought with a large enough effect; inconclusive means small, poorly fitted or top-dose-only effect, or another doubt; inactive means no such curve, though single readings can be large; an effect the other way counts as inactive or inconclusive. Unless noted, on the % scale 0 is the no-effect control and ±100 the full control effect; potency means the concentration at half of the fitted maximal effect.

SMILES	Pf growth 96h	HCV inh	AmpC inh no detg	AmpC inh detg	AMA1 RON2 block	Pf growth 48h
CCOC(=O)C1=C(C)N(C)C(C)=C(C(=O)OCC)C1c1ccncc1	17%	-9%	40%	u	-10%	u
Cc1cccc(OCC(=O)Nc2ccc3c(c2)OCO3)c1C	3%	u	-33%	-12%	-2%	8%
CCC(Sc1nc(-c2ccc(F)cc2)nc2c1Cc1c(CO)cnc(C)c1O2)C(=O)Nc1ccc(F)cc1 (centres undefined)	x	x	x	-8%	x	x
COc1ccc(OC)c(NC(=O)c2c(NCc3ccc(N(C)C)cc3)sc3c2CCCC3)c1	x	x	x	7%	x	x
Cc1ccc(C(=O)Nc2nnc(SCc3cc(=O)n4ccc(C)cc4n3)s2)cc1	x	x	x	0%	x	x
COc1cc(OC)c2c(-c3ccccc3)cc(=O)oc2c1C(CC(=O)N1CCN(c2ccccc2)CC1)c1ccc2c(c1)OCO2 (centres undefined)	u	x	-54%	-3%	x	u
COc1ccc(-c2ccc(F)cc2)cc1[C@H]1[C@H]2C=CC[C@@H](C)[C@@H]2C(=O)N1Cc1ccccc1	u	-25%	-17%	-1%	-13%	12µM*
NS(=O)(=O)c1ccc(CNc2ncnc3sccc23)cc1	12%	-5%	-13%	-6%	5%	-14%
CCNC(=S)N(CCc1c(C)[nH]c2ccc(C)cc12)Cc1cccnc1	u	u	51%	2%	-12%	u
CCc1ccc(NC(=O)CCS(=O)(=O)c2ccc3c(c2)n(C)c(=O)c(=O)n3C)cc1	x	x	x	17%	x	x
COC(=O)[C@@H]1[C@@H]2C[C@H]3c4[nH]c5cc(OC)ccc5c4CCN3C[C@@H]2C[C@H](OC(=O)/C=C\c2cc(OC)c(OC)c(OC)c2)[C@H]1OC	u	x	x	x	x	5.1µM*
COc1ccccc1N1CCN(C(=O)c2ccccc2N(C)S(=O)(=O)c2ccc(C)cc2)CC1	u	u	203%	5%	-3%	10µM*
CCOc1cc2sc(N3CCC(C(=O)Nc4ccc(CC)cc4)CC3)nc2cc1Br	x	x	x	14%	x	x
CCCC(=O)N(CCc1ccc(OC)cc1)Cc1nc2ccccc2c(=O)[nH]1	10µM*	u	-4%	u	17%	x
Cc1ccc2onc(CC(=O)N(C)c3ccccc3)c2c1	x	x	x	12%	x	x
COc1ccc(OC)c(C2C(C(=O)O)c3ccccc3C(=O)N2C)c1 (centres undefined)	9%	9%	-1%	3%	26%	0%
COc1ccc(-c2nc(Cn3c(SCc4ccccc4F)nc4cccnc43)c(C)o2)cc1	x	x	x	20%	x	x
Cc1cc(/C=C2\C(=N)N3N=C(C(C)C)SC3=NC2=O)c(C)n1-c1ccccc1	12µM*	-13%	-25%	3%	6%	-2%
Cc1ccc(CSC2=Nc3ccccc3C3=NC(CCC(=O)NC4CCCCC4)C(=O)N23)cc1 (centres undefined)	x	x	x	13%	x	x
COC(=O)c1ccccc1NC(=O)c1nc(-c2ccc(C)cc2)n2c1CCCCC2	x	x	x	10%	x	x
Cc1c(C(=O)N2CCN(c3ccc(F)cc3)CC2)sc2ncnc(N3CCN(c4ccccn4)CC3)c12	12%	u	61%	-2%	u	10µM*
Cc1ccccc1C(=O)Nc1ccnn1C1CCN(C(C)Cc2ccccc2F)CC1 (centres undefined)	u	10µM*	56%	-2%	-3%	u
COc1ccccc1CN1C[C@@H]2C[C@@H](c3ccc(C)cc3)N3CCC[C@@]23C1=O	u	u	50%	7%	-17%	u
CC1CCCC(C)N1CCNC(=O)CCc1nnc2n(Cc3ccccc3)c(=O)c3ccccc3n12 (centres undefined)	12µM*	u	46%	-9%	5%	u
COc1ccccc1CNn1c(-c2cccc(C)c2)nc2ccccc2c1=O	12µM*	u	5%	8%	0%	x
SMILES	Pf growth 96h	HCV inh	AmpC inh no detg	AmpC inh detg	AMA1 RON2 block	Pf growth 48h
O=C(O)CCC(=O)N1CCN(c2nc(-c3ccccc3)c3ccccc3n2)CC1	11%	4%	11%	-5%	6%	-9%
CCOc1ccc(CNC(=O)CCCn2c(=O)c3cccn3c3cccnc32)cc1	x	x	x	11%	x	x
Nc1nccc(/C=C/c2c(F)cccc2Cl)n1	44%	-7%	-21%	2%	17%	39%
Cc1nc2ccc(NC(=O)c3cccc(S(=O)(=O)N4CC(C)OC(C)C4)c3)cc2s1 (centres undefined)	8.3µM*	2.8µM*	63%	0%	-1%	x
Cc1coc2cc3oc(=O)c(CCC(=O)NCCCn4ccnc4)c(C)c3cc12	10µM*	u	-9%	-2%	-8%	-12%
COc1ccc(-c2noc(C3CC(=O)N(c4ccc5c(c4)OCCO5)C3)n2)c(OC)c1 (centres undefined)	x	x	x	-1%	x	x
CC(C)C(C)(C#N)NC(=O)CSc1ncnc2sc(-c3ccccc3)cc12 (centres undefined)	x	13µM*	-2%	1%	-6%	-19%
Cc1nc2c(o1)C(=O)c1ccccc1C2=Nc1ccccc1	x	2.8µM*	x	x	-29%	x
COc1cc(NC(=O)C2CCCN(S(=O)(=O)c3ccc4c(c3)oc(=O)n4C)C2)c(C(=O)O)cc1OC (centres undefined)	x	x	x	6%	x	x
CCn1nc(C(=O)Nc2cccc(S(=O)(=O)N3CCCC3)c2)c2ccccc2c1=O	u	u	40%	0%	-3%	13µM*
CCN(CC)S(=O)(=O)c1cccc(-c2nnc(SCCOc3ccccc3)o2)c1	-45%	u	15%	-13%	2%	x
Cc1ccc(CNC(=O)c2c(-c3ccccc3F)noc2C)o1	x	x	x	1%	x	x
Cc1oc(-c2ccc(Cl)cc2)nc1Cn1c(=O)cc(C)c2c(C)nn(-c3ccccc3)c21	x	x	x	16%	x	x
Cc1ccc(CN(C)C(=O)CN2C(=O)NC(c3ccccc3)(c3ccccc3)C2=O)c(C)c1	u	u	14%	-7%	-3%	13µM*
COc1ccc(S(=O)(=O)Cc2ccc(C(=O)N3CCN(c4cc(Cl)ccc4C)CC3)o2)cc1	13µM*	8%	72%	-15%	-8%	x
Cc1ccc(NC(=O)Nc2ccc3c(c2)N(C)C(=O)CS3)nc1	u	u	-23%	-10%	-26%	u
CCOC(=O)C1(CCOc2ccccc2)CCN(Cc2ccc(OCC)c(CO)c2)CC1	x	14µM*	x	x	-3%	x
Cc1nn(Cc2ccc(Cl)cc2)c(C)c1NC(=O)c1cc(-c2ccc3c(c2)OCO3)on1	u	32µM*	-46%	-2%	-10%	-16%
COc1ccc(S(=O)(=O)N2c3ccc(Cl)cc3[C@](O)(c3ccccc3Cl)[C@@H]2C(=O)N2CCC[C@H]2C(N)=O)cc1OC	9.5µM*	x	x	x	x	u
CCc1ccccc1-n1c(SCC(=O)NC)nnc1-c1ccco1	u	1%	-4%	u	-7%	-7%
